Calls of active or inactive are those of the source. Rule for the calls: active = hit-call score of the fitted dose curve at least 0.9, where 1 is the maximum; inactive = score below 0.9.
The compounds below were run on Transforming growth factor beta 1 (TGFb1), TGFB1 (gene 7040) (assay: BSK_BE3C_TGFb1: BioMAP Diversity Plus: BE3C Assay for Transforming growth factor beta 1 (TGFb1) Biomarker Activity (AID 2283036;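 for outcome: TGF-b1 protein level measured by ELISA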)). Settings: primary human bronchial epithelial cells; actives raise or lower the signal.
Method in brief: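 Bronchial epithelial primary cells are treated with test chemical, then TGF-b1 is quantified by ELISA after 24 hours. Values derive from bidirectional fitting against DMSO, with cytotoxicity checked by SRB staining in parallel cultures.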
With N#Cc1ccc(CC(=NNC(=O)Nc2ccc(OC(F)(F)F)cc2)c2cccc(C(F)(F)F)c2)cc1 the outcome was “inactive”.
O=[N+]([O-])c1cc(C(F)(F)F)ccc1Cl was tested, and the outcome was “inactive”.
With BrC1CCC(Br)C(Br)CCC(Br)C(Br)CCC1Br (configuration not stated) the outcome was “inactive”.
CCn1c2ccccc2c2cc(N)ccc21 was tested, and the outcome was “inactive”.
CCc1c(C)cc(N)c(CC)c1N was tested, and the outcome was “inactive”.
With c1ccc2sc(SN(C3CCCCC3)C3CCCCC3)nc2c1 the outcome was “inactive”.
For O=C(O)c1ccc([N+](=O)[O-])cc1, the outcome was “inactive”.
CC1CCC(C(C)CS)CC1S (configuration not stated) was tested, and the outcome was “inactive”.
With O=C(O)C[C@H](O)C[C@H](O)/C=C/c1c(C2CC2)nc2ccccc2c1-c1ccc(F)cc1 the outcome was “inactive”.
For c1ccc2c(c1)c1cccc3ccc4cccc2c4c31, the outcome was “inactive”.
O=C1OC2(c3cc(Br)c(O)c(Br)c3Oc3c2cc(Br)c(O)c3Br)c2c(Cl)c(Cl)c(Cl)c(Cl)c21 was tested, and the AC50 was 587 nM (active).
CNC[C@H](O)c1cccc(O)c1 was tested, and the outcome was “inactive”.
With Cc1ccc2n[nH]nc2c1 the outcome was “inactive”.
With COC(=O)c1ccc(C)cc1 the outcome was “inactive”.
In the case of CC(C)Oc1ccccc1O, the outcome is reported as “inactive”.
With O=C=NC1CCC(CC2CCC(N=C=O)CC2)CC1 (configuration not stated) the outcome was “inactive”.
With O=P(c1ccccc1)(c1ccccc1)c1ccccc1 the outcome was “inactive”.
With CN(CCOc1ccc(CC2SC(=O)NC2=O)cc1)c1ccccn1 (configuration not stated) the outcome was “inactive”.
In the case of CC(=O)Nc1ccccc1O, the outcome is reported as “inactive”.
CCCCCCCCCC=O was tested, and the outcome was “inactive”.
CCCCC/C=C/C=C/C=O was tested, and the outcome was “inactive”.
In the case of CCCCCCCCC=O, the outcome is reported as “inactive”.

Each compound was assayed on Plasminogen activator inhibitor-1 (PAI1), SERPINE1 (gene 5054) (assay: BSK_BE3C_PAI1: BioMAP Diversity Plus: BE3C Assay for Plasminogen activator inhibitor-1 (PAI1) Biomarker Activity (AID 2283037)). Settings: primary human bronchial epithelial cells; actives raise or lower the signal.
Method in brief: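 Values derive from bidirectional fitting against DMSO baseline of PAI-1 levels, measured by ELISA in human bronchial epithelial cells 24 h after compound addition.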
N#Cc1ccc(CC(=NNC(=O)Nc2ccc(OC(F)(F)F)cc2)c2cccc(C(F)(F)F)c2)cc1 was tested, and the outcome was “inactive”.
In the case of O=[N+]([O-])c1cc(C(F)(F)F)ccc1Cl, the outcome is reported as “inactive”.
With BrC1CCC(Br)C(Br)CCC(Br)C(Br)CCC1Br (configuration not stated) the outcome was “inactive”.
In the case of CC(=O)[C@H]1CC[C@H]2[C@@H]3CC=C4C[C@@H](O)CC[C@]4(C)[C@H]3CC[C@]12C, the outcome is reported as “inactive”.
CCn1c2ccccc2c2cc(N)ccc21 was tested, and the AC50 was 3970 nM (active).
COc1cc(C=O)ccc1OC(=O)C(C)C was tested, and the outcome was “inactive”.
With CCc1c(C)cc(N)c(CC)c1N the outcome was “inactive”.
With c1ccc2sc(SN(C3CCCCC3)C3CCCCC3)nc2c1 the outcome was “inactive”.
In the case of O=C(O)c1ccc([N+](=O)[O-])cc1, the outcome is reported as “inactive”.
With CC[Si](OC(C)=O)(OC(C)=O)OC(C)=O the outcome was “inactive”.
For CC1CCC(C(C)CS)CC1S (configuration not stated), the outcome was “inactive”.
In the case of O=C(O)C[C@H](O)C[C@H](O)/C=C/c1c(C2CC2)nc2ccccc2c1-c1ccc(F)cc1, the outcome is reported as “inactive”.
In the case of c1ccc2c(c1)c1cccc3ccc4cccc2c4c31, the outcome is reported as “inactive”.
In the case of O=C1OC2(c3cc(Br)c(O)c(Br)c3Oc3c2cc(Br)c(O)c3Br)c2c(Cl)c(Cl)c(Cl)c(Cl)c21, the AC50 is reported as 563 nM (active).
CNC[C@H](O)c1cccc(O)c1 was tested, and the outcome was “inactive”.
With Cc1ccc2n[nH]nc2c1 the outcome was “inactive”.
With COC(=O)c1ccc(C)cc1 the outcome was “inactive”.
In the case of CC(C)Oc1ccccc1O, the outcome is reported as “inactive”.
For O=C=NC1CCC(CC2CCC(N=C=O)CC2)CC1 (configuration not stated), the outcome was “inactive”.
For O=P(c1ccccc1)(c1ccccc1)c1ccccc1, the outcome was “inactive”.
For CN(CCOc1ccc(CC2SC(=O)NC2=O)cc1)c1ccccn1 (configuration not stated), the AC50 was 210 nM (active).
With CC(=O)Nc1ccccc1O the outcome was “inactive”.
For CCCCCCCCCC=O, the outcome was “inactive”.
With CCCCC/C=C/C=C/C=O the outcome was “inactive”.
CCCCCCCCC=O was tested, and the outcome was “inactive”.

These compounds were tested on urokinase plasminogen activator (uPA), PLAU (gene 5328) (assay: BSK_BE3C_uPA: BioMAP Diversity Plus: BE3C Assay for urokinase plasminogen activator (uPA) Biomarker Activity (AID 2283038;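 for outcome: uPA protein level quantified by ELISA in cell cultures; uPA read one day after compound addition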)). Settings: primary human bronchial epithelial cells; actives raise or lower the signal.
Method in brief: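 Bronchial epithelial cells (human, primary); chemical 24 h; uPA by ELISA; bidirectional fit vs DMSO. SRB (0.1%, after 10% TCA fixation, 560 nm) in parallel cultures for cytotoxicity.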
N#Cc1ccc(CC(=NNC(=O)Nc2ccc(OC(F)(F)F)cc2)c2cccc(C(F)(F)F)c2)cc1 was tested, and the outcome was “inactive”.
In the case of O=[N+]([O-])c1cc(C(F)(F)F)ccc1Cl, the outcome is reported as “inactive”.
With BrC1CCC(Br)C(Br)CCC(Br)C(Br)CCC1Br (configuration not stated) the outcome was “inactive”.
CC(=O)[C@H]1CC[C@H]2[C@@H]3CC=C4C[C@@H](O)CC[C@]4(C)[C@H]3CC[C@]12C was tested, and the outcome was “inactive”.
With CCn1c2ccccc2c2cc(N)ccc21 the outcome was “inactive”.
For COc1cc(C=O)ccc1OC(=O)C(C)C, the outcome was “inactive”.
CCc1c(C)cc(N)c(CC)c1N was tested, and the outcome was “inactive”.
With c1ccc2sc(SN(C3CCCCC3)C3CCCCC3)nc2c1 the outcome was “inactive”.
For O=C(O)c1ccc([N+](=O)[O-])cc1, the outcome was “inactive”.
For CC[Si](OC(C)=O)(OC(C)=O)OC(C)=O, the outcome was “inactive”.
With CC1CCC(C(C)CS)CC1S (configuration not stated) the outcome was “inactive”.
For O=C(O)C[C@H](O)C[C@H](O)/C=C/c1c(C2CC2)nc2ccccc2c1-c1ccc(F)cc1, the AC50 was 1700 nM (active).
For c1ccc2c(c1)c1cccc3ccc4cccc2c4c31, the outcome was “inactive”.
With O=C1OC2(c3cc(Br)c(O)c(Br)c3Oc3c2cc(Br)c(O)c3Br)c2c(Cl)c(Cl)c(Cl)c(Cl)c21 the AC50 was 736 nM (active).
CNC[C@H](O)c1cccc(O)c1 was tested, and the outcome was “inactive”.
In the case of Cc1ccc2n[nH]nc2c1, the outcome is reported as “inactive”.
With COC(=O)c1ccc(C)cc1 the outcome was “inactive”.
CC(C)Oc1ccccc1O was tested, and the outcome was “inactive”.
O=C=NC1CCC(CC2CCC(N=C=O)CC2)CC1 (configuration not stated) was tested, and the outcome was “inactive”.
O=P(c1ccccc1)(c1ccccc1)c1ccccc1 was tested, and the outcome was “inactive”.
CN(CCOc1ccc(CC2SC(=O)NC2=O)cc1)c1ccccn1 (configuration not stated) was tested, and the outcome was “inactive”.
CC(=O)Nc1ccccc1O was tested, and the outcome was “inactive”.
In the case of CCCCCCCCCC=O, the outcome is reported as “inactive”.
For CCCCC/C=C/C=C/C=O, the AC50 was 31300 nM (active).
For CCCCCCCCC=O, the outcome was “inactive”.
